Laboratory results reported in the supplement of paper PMC6897291.

What was measured:
U-2932 [1] = test: growth inhibition by drug alone (1 - RLU/untreated control) (fraction); higher = stronger inhibition; conditions: 177Lu-lilotomab satetraxetan 0 ug/ml
Outline: (§1)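 RIVA or U-2932 cells, untreated or pretreated 18 h with a radiolabelled anti-CD37 antibody conjugate (~600 MBq/mg; 0.5 µg/ml RIVA, 1 µg/ml U-2932), were washed and seeded at 3,000 cells/well on plates pre-printed with the Selleck Cambridge Cancer Compound library. Doses were 10/100 nM (RIVA) or 10/1,000 nM (U-2932). RealTime-Glo luminescence was read daily from day 3 after 1 h at 37°C. Growth inhibition is 1 − RLU/mean of 48 untreated no-drug wells per plate.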

RIVA [2] = test: as above; conditions: 177Lu-lilotomab satetraxetan 0 ug/ml
Outline: as §1

U-2932 [3] = test: growth inhibition by drug plus 177Lu-lilotomab satetraxetan (1 - RLU/untreated control) (fraction); higher = stronger inhibition; conditions: 177Lu-lilotomab satetraxetan 1 ug/ml
Outline: as §1

RIVA [4] = test: as above; conditions: 177Lu-lilotomab satetraxetan 0.5 ug/ml
Outline: as §1

Row | SMILES | growth inhibition by drug alone (U-2932 [1]; 10 nM, time (day): 3) | growth inhibition by drug alone (U-2932 [1]; 10 nM, time (day): 4) | growth inhibition by drug alone (U-2932 [1]; 10 nM, time (day): 5) | growth inhibition by drug alone (U-2932 [1]; 10 nM, time (day): 6) | growth inhibition by drug alone (U-2932 [1]; 1000 nM, time (day): 3) | growth inhibition by drug alone (U-2932 [1]; 1000 nM, time (day): 4) | growth inhibition by drug alone (U-2932 [1]; 1000 nM, time (day): 5) | growth inhibition by drug alone (U-2932 [1]; 1000 nM, time (day): 6) | growth inhibition by drug alone (RIVA [2]; 10 nM, time (day): 3) | growth inhibition by drug alone (RIVA [2]; 10 nM, time (day): 4) | growth inhibition by drug alone (RIVA [2]; 10 nM, time (day): 5) | growth inhibition by drug alone (RIVA [2]; 10 nM, time (day): 6) | growth inhibition by drug alone (RIVA [2]; 100 nM, time (day): 3) | growth inhibition by drug alone (RIVA [2]; 100 nM, time (day): 4) | growth inhibition by drug alone (RIVA [2]; 100 nM, time (day): 5) | growth inhibition by drug alone (RIVA [2]; 100 nM, time (day): 6) | growth inhibition by drug plus 177Lu-lilotomab satetraxetan (U-2932 [3]; 10 nM, time (day): 3) | growth inhibition by drug plus 177Lu-lilotomab satetraxetan (U-2932 [3]; 10 nM, time (day): 4) | growth inhibition by drug plus 177Lu-lilotomab satetraxetan (U-2932 [3]; 10 nM, time (day): 5) | growth inhibition by drug plus 177Lu-lilotomab satetraxetan (U-2932 [3]; 10 nM, time (day): 6) | growth inhibition by drug plus 177Lu-lilotomab satetraxetan (U-2932 [3]; 1000 nM, time (day): 3) | growth inhibition by drug plus 177Lu-lilotomab satetraxetan (U-2932 [3]; 1000 nM, time (day): 4) | growth inhibition by drug plus 177Lu-lilotomab satetraxetan (U-2932 [3]; 1000 nM, time (day): 5) | growth inhibition by drug plus 177Lu-lilotomab satetraxetan (U-2932 [3]; 1000 nM, time (day): 6) | growth inhibition by drug plus 177Lu-lilotomab satetraxetan (RIVA [4]; 10 nM, time (day): 3) | growth inhibition by drug plus 177Lu-lilotomab satetraxetan (RIVA [4]; 10 nM, time (day): 4) | growth inhibition by drug plus 177Lu-lilotomab satetraxetan (RIVA [4]; 10 nM, time (day): 5) | growth inhibition by drug plus 177Lu-lilotomab satetraxetan (RIVA [4]; 10 nM, time (day): 6) | growth inhibition by drug plus 177Lu-lilotomab satetraxetan (RIVA [4]; 100 nM, time (day): 3) | growth inhibition by drug plus 177Lu-lilotomab satetraxetan (RIVA [4]; 100 nM, time (day): 4) | growth inhibition by drug plus 177Lu-lilotomab satetraxetan (RIVA [4]; 100 nM, time (day): 5) | growth inhibition by drug plus 177Lu-lilotomab satetraxetan (RIVA [4]; 100 nM, time (day): 6)
1 | CN1CCN(CCOc2cc(OC3CCOCC3)c3c(Nc4c(Cl)ccc5c4OCO5)ncnc3c2)CC1 [Saracatinib (AZD0530)] | 0.0465 | 0.00941 | -0.0204 | -0.381 | -0.139 | -0.146 | -0.173 | -0.33 | -0.108 | -0.164 | -0.326 | -0.893 | -0.52 | -0.418 | -0.423 | -0.554 | -0.0675 | -0.00671 | 0.0506 | 0.0536 | -0.174 | -0.108 | -0.0137 | 0.1 | 0.366 | 0.494 | 0.508 | 0.537 | 0.458 | 0.536 | 0.549 | 0.544
2 | Oc1ccc(Nc2nc(-c3ccc(Cl)cc3)cs2)cc1 | 0.0714 | 0.0415 | -0.0308 | -0.079 | 0.00763 | 0.0746 | -0.00976 | -0.13 | -0.021 | -0.0647 | -0.176 | -0.522 | -0.28 | -0.263 | -0.403 | -0.57 | -0.0159 | 0.00418 | 0.0159 | -0.00943 | 0.0757 | 0.243 | 0.237 | 0.277 | 0.383 | 0.501 | 0.516 | 0.539 | 0.158 | 0.298 | 0.304 | 0.293
